From PubChem BioAssay
IL1B secr inh = qHTS for Inhibitors of Inflammasome Signaling: IL-1-beta AlphaLISA Primary Screen; activity change, % at 57.5 µM; 360,000 compounds, 4.7% hits; AID 743279, 2014; THP-1 LPS/ATP IL-1B secretion, AlphaLISA, 16 h; stronger effect = lower value; in the data active = activity change below about -50%; inconclusive = mostly about -30% to -49%; note: % is set by controls: 0 for no effect and ±100 for the full control effect
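THP-1 cells pretreated 1 hr with compounds (up to 57.5 uM final), then stimulated with LPS (250 ng/mL final) plus ATP (1.25 mM final); secreted IL-1B measured by AlphaLISA after 16 hr, decreased signal indicating inhibition.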
SW480 rereplic = A quantitative high throughput screen for small molecules that induce DNA re-replication in SW480 colon adenocarcinoma cells. AID 624297, 2012. 340,000 compounds, 1.8% hits. SW480 DNA re-replication, Hoechst DNA content imaging, 48 h. Potency, µM (titrated, usually from 46.1 µM), without a hit: at the highest dose re-replication activation, usual class: activators; note: potency is the fitted concentration of half-maximal effect; % of control where 0% means no effect; nearly all actives have a fitted effect of over 55% in size
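First, 250 cells per well were seeded. Next, compound or vehicle (23 nL) was pinned in, plates sat 48 hr at 37 C. Finally Hoechst was added for 40 min before fluorescence scanning.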
MCF10A rereplic = A quantitative high throughput screen for small molecules that induce DNA re-replication in MCF 10a normal breast cells; MCF 10A DNA re-replication, Hoechst nuclear intensity, 48 h; Potency, µM (series often up to 46.1 µM), for inactives: top-dose activity, positive = re-replication, usual class: activators; 350,000 compounds, 2.9% hits; AID 624296, 2012; note: potency is the fitted concentration of half-maximal effect; % of control where 0% means no effect; nearly all actives have a fitted effect of over 50% in size
TDP1 cell CPT = qHTS for Inhibitors of human tyrosyl-DNA phosphodiesterase 1 (TDP1): qHTS in cells in presence of CPT. 420,000 compounds, 12% hits. Potency, µM (titrated, usually from 46.2 µM), without a hit: at the top dose activity change, negative = growth inhibition, most hits filed as inhibitors. chicken DT40 Tdp1-/-;hTDP1 cells + 20 nM CPT, ATP luminescence, 48 h. AID 686979, 2013; note: potency is the fitted concentration of half-maximal effect; % is set by controls: 0 for no effect and ±100 for the full control effect; nearly all actives have a fitted effect of over 55% in size
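Cell growth measured by CellTiter-Glo luminescence after a minimum 48 h, 37 C compound exposure with 20 nM CPT in Tdp1-knockout DT40 cells stably expressing hTDP1, seeded 400/well; qHTS titration format.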
Chronic BCR inh = qHTS Assay to Find Inhibitors of Chronic Active B-Cell Receptor Signaling. ABC-DLBCL IkBa-CBG/CBR reporter, luminescence ratio, 4 h. Potency, µM (titrated, usually from 46.1 µM), for inactives: at the highest dose activity change, negative = inhibition, hits mostly inhibitors. 340,000 compounds, 0.05% hits. AID 493014, 2011; active = well fitted inhibition curve with a large enough effect in the signal ratio, with a control signal flat, not every such curve was filed as active; inconclusive = small, poorly fitted or top-dose-only effect, or effect the other way, or a change in a side signal; the % refers to the signal ratio;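 note: potency is the fitted concentration of half-maximal effect; plate controls were basal doxycycline-induced cells for no effect and cells given 10 µM MG132 for full effect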
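TMD8 ABC-DLBCL cells carrying doxycycline-inducible green luciferase fused to IkappaBalpha plus unfused red luciferase were exposed to compounds (up to 46 uM) for 4 hrs at 37C. Activity came from the overlap-corrected green/red luminescence ratio.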
TDP1 cell noCPT = qHTS for Inhibitors of human tyrosyl-DNA phosphodiesterase 1 (TDP1): qHTS in cells in absence of CPT; DT40 Tdp1-/- hTDP1 cells, no CPT, ATP luminescence, 48 h; Potency, µM (titrated, usually from 46.2 µM), inactives show at the highest dose activity change, negative = growth inhibition, actives largely listed as inhibitors; 420,000 compounds, 15% hits; AID 686978, 2013; note: potency is the fitted concentration of half-maximal effect; % is set by controls: 0 for no effect and ±100 for the full control effect; nearly all actives have a fitted effect of over 55% in size
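Growth of hTDP1-complemented DT40 Tdp1-knockout cells is measured by ATP luminescence after at least 48 hr compound exposure at 37 °C, with DMSO substituting for the 20 nM CPT used in the parallel screen.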
* = called active by the depositor; i = inactive; ? = inconclusive; . = no result shown; [ ] = another dose, or the depositor's remark. This is a sample that favours compounds with a hit; in the whole collection about 19% have one here. Unless noted, calls come from the whole dose curve; as a rule, active = well fitted curve in the direction sought with a large enough effect; inconclusive = small, poorly fitted or top-dose-only effect, or another doubt; inactive = no such curve, though single readings can be large; an effect the other way counts as inactive or inconclusive.

SMILES	IL1B secr inh	SW480 rereplic	MCF10A rereplic	TDP1 cell CPT	Chronic BCR inh	TDP1 cell noCPT
O=C(Nc1cc(C(=O)NC2CCOCC2)c2c(c1)ncn2C1CCCC1)c1ccccc1	.	.	.	2%	.	-14%
COc1ccc(/C=C(/NC(=O)c2ccccc2)C(=O)N/N=C/c2ccc3c(c2)OCO3)cc1OC	-69*	?	-15%	-27%	-14%	-28%
Cc1cc(C(=O)OCC(=O)Nc2ccccc2Br)c(C)o1	-1	-5%	-3%	-18%	0%	-1%
C#CCOCCOCCOCCNc1nc(N2CCN(C(=O)Cn3cc(CCCCN)nn3)CC2)nc(N2CCN(C(=O)[C@H](Cc3ccc(O)cc3)n3cc(CCO)nn3)CC2)n1	8	5%[9.22 µM]	3.7µM*	14%	.	3%
CCOC(=O)Nc1ccc(C(=O)/C=C/c2ccccc2)cc1	-88*	?	?	5.2µM*	?	2.6µM*
CCOc1ccc(S(=O)(=O)NCCc2csc3nc(-c4ccc(OC)c(OC)c4)nn23)cc1	.	.	.	?	-4%	?
COc1cccc(CNCCSc2nnnn2C)c1OCc1ccc(F)cc1	.	.	.	?	.	21µM*
COc1ccc(OCC(=O)Nc2ccc3c(c2)nc(CCN2CCCCC2)n3C)cc1	?	6%	2%	-31%	-19%	17%
Cc1ccc(-n2c(=O)c3sccc3n(CC(=O)NCc3ccco3)c2=O)cc1	7	-3%	3%	-26%	-2%	-2%
CCOc1ccccc1OCCCCn1c(-c2ccc(Cl)cc2)nc2ccccc2c1=O	.	.	.	?	.	-9%
CCC1Oc2ccc(C)cc2N(CC(=O)N(Cc2cccnc2)Cc2cccc(F)c2)C1=O (centres undefined)	-12	-1%	8%	18µM*	?	?
COc1ccc(/C(=C\C(=O)O)c2nccc3cc(OC)c(OC)cc23)cc1OC	.	.	.	9%[9.04 µM]	.	-9%[9.04 µM]
CCc1cc(C(=O)O)c(NC(=O)C(c2ccccc2)c2ccccc2)s1	35	-1%	14%	?	-2%	?
CCN(CC)C(=O)Cn1c(=O)n(CCCCCC(=O)NCc2ccccc2Cl)c(=O)c2sccc21	.	.	.	-19%	.	-10%
COc1cc(Cl)c(CN2CCCC(CO)(Cc3cccc(Cl)c3)C2)cc1OC (centres undefined)	11	?	?	18µM*	-9%	?
O=C(Nc1ccc2nc(SCC(=O)N3CCCC3)sc2c1)c1ccccc1	.	.	.	1%	.	1%
CCOc1cc(Cl)c(S(=O)(=O)n2ccnc2)cc1Cl	.	.	.	-1%	.	-9%
Cc1ccc(NC(=O)CCS(=O)(=O)c2cc(Br)cc3c2N(C(=O)C2CC2)CC3)cc1	.	.	.	12%	.	0%
COc1cc(/C=C(\C#N)c2nc3ccccc3o2)ccc1O	31	17%	18µM*	14%	?	0%
CCOc1ccc(C(=O)c2oc3ccccc3c2NC(=O)c2cc(=O)c3ccc(C)cc3o2)cc1	.	.	.	-3%	.	-16%
O=C(Nc1cccc(Cl)c1)OC1CCCCc2cccnc21 (centres undefined)	-80*	-3%	4%	13µM*	1%	?
Cc1cccc(C(=O)Nc2ccc(C(=O)OCc3cc(=O)n4nc(CC(C)C)sc4n3)cc2)c1	.	.	.	-8%	.	?
CCOC(=O)c1cnc2c(ccc3ccccc32)c1Nc1ccc(OC)c(OC)c1	.	.	.	4.6µM*	.	4.6µM*
CCC(C)NC(=O)c1ccccc1NC(=O)CN1C(=O)c2cccc3cccc1c23 (centres undefined)	.	.	.	-1%	.	1%
O=C(Nc1cc(-c2ccccc2)nn1C1CCCCC1)c1ccc(Cl)cc1	-18	?	?	?	4%	?
SMILES	IL1B secr inh	SW480 rereplic	MCF10A rereplic	TDP1 cell CPT	Chronic BCR inh	TDP1 cell noCPT
Cc1cc(OCCN2CCC(Cc3ccccc3)CC2)ccc1[N+](=O)[O-]	-74*	?	7%	?	2%	?
COc1cc(OC)nc(Oc2cccc(Cl)c2C)n1	40	-134%	8%	2%	.	5%
O=C(C1CCN(S(=O)(=O)c2cnc[nH]2)CC1)N1CCN(c2ccc([N+](=O)[O-])cc2)CC1	-21	?	0%	6%	-1%	22%
O=C(Nc1ccc(N2CCOCC2)cc1)c1cccc2ccccc12	-10	9.2µM*	29%	?	?	?
O=C(Nc1cc(Cl)cc(Cl)c1)C(NCCO)c1ccccc1 (centres undefined)	4	-14%	?	-2%	-1%	?
COc1ccc(OCC(=O)OC(C)CN2CCCCC2)cc1 (centres undefined)	-3	-92%	1%	12%	-2%	-3%
C[n+]1ccnc2cc(Cl)ccc21	.	.	.	0.63µM*	.	0.71µM*
O=C1/C(=C/c2ccncc2)SC(=S)N1N1CCOCC1	-8	-9%	2%	13µM*	-3%	?
COc1ccc(C2=NOC(C(=O)NCc3ccco3)C2)cc1 (centres undefined)	15	18µM*	6.5µM*	4µM*	?	2.8µM*
O=C(c1ccc(Cl)cc1)N1CCC(c2nc3ccccc3o2)CC1	.	.	.	?	.	15µM*
CCOc1ccc2nc(NC(=O)Cc3cccs3)sc2c1	?	?	21%	18µM*	?	?
CC(C)CC(=O)N1CC=CC[C@@H](c2ccc(Cl)cc2)N(Cc2ccc(Cl)cc2)C(=O)[C@@H]1Cc1ccccc1	18	3%	-24%	15µM*	.	13µM*
O=c1[nH]c(CSc2nc(-c3ccccc3)cs2)nc2ccccc12	-7	1%	10%	?	?	?
COc1ccc(CCNC(=O)CCn2c(=O)c3ccccc3n(Cc3ccccc3C)c2=O)cc1OC	.	.	.	15µM*	.	18µM*
O=C(NCCN1CCCC1)c1ccc2c(=O)n(CCc3ccccc3)c(=O)[nH]c2c1	51	0%	-1%	18µM*	6%	29µM*
